Measurements taken from PubChem BioAssay (Tox21).
Inconclusive results are not listed. Activity calls are given as the source filed them. Unless noted, calls come from the whole dose curve; as a rule, active = well fitted curve in the direction sought with a large enough effect in the repeat runs; inconclusive = weak or mixed curves; inactive = no such curve, though single readings can be large; an effect the other way counts as inactive or inconclusive.

Tests used:
[1] = qHTS assay to identify small molecule antagonists of the TGF-beta/Smad signaling pathway - cell viability counter screen (AID 1346824); conditions: SBE-bla HEK293T viability, CellTiter-Glo luminescence; series mostly up to 76.8 µM; note: nearly all actives have a fitted effect of over 50% in size
In short: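 SBE-bla HEK 293T cells were plated overnight at 37 C, then given compounds in DMSO plus TGF-beta1 (added as 0.25 ng/mL solution) for 5 hr. After the bla read, CellTiter-Glo was added to the same wells and luminescence read after 30 min at room temperature.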

[2] = qHTS assay to identify small molecule agonists of the TGF-beta/Smad signaling pathway - cell viability counter screen (AID 1346829); conditions: SBE-bla HEK293T viability, CellTiter-Glo luminescence, 5 h; series mostly up to 76.8 µM; note: top concentration of the series differs between compounds; nearly all actives have a fitted effect of over 45% in size
In short: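 After overnight seating at 37 C and 5% CO2, reporter cells got compounds for 5 hr and FRET substrate for 2 hr; cell viability then came from CellTiter-Glo luminescence.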

[3] = qHTS assay to identify small molecule agonists of the TGF-beta/Smad signaling pathway (AID 1346859; active = well fitted activation curve with a large enough effect in the signal ratio in the repeat runs, not every such curve was filed as active; the % refers to the signal ratio); conditions: SBE-bla HEK293T, TGF-beta/Smad beta-lactamase reporter, 5 h; series mostly up to 76.8 µM
In short: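 Beta-lactamase reporter activity downstream of Smad binding elements was measured in stably transfected HEK 293T cells; compounds were incubated for 5 hr, substrate for 2 hr at room temperature.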

[4] = target: Thyrotropin-releasing hormone receptor (Homo sapiens) (UniProt P34981); assay: qHTS assay to identify small molecule antagonists of the thyrotropin-releasing hormone receptor (TRHR) signaling pathway (AID 1346877; active = well fitted inhibition curve with a large enough effect in the repeat runs, not every such curve was filed as active); conditions: TRHR-HEK293, TRH-induced calcium fluorescence, antagonist mode; series mostly up to 51.3 µM
In short: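 Overnight-plated (18 h, 37 °C) HEK293 cells expressing TRHR were dye-loaded 2 h, treated with compound, then stimulated with TRH at 1 nM final. Fluorescence intensity was captured every second for 3 min.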

[5] = target: Thyrotropin-releasing hormone receptor (Homo sapiens) (UniProt P34981); assay: qHTS assay to identify small molecule agonists of the thyrotropin-releasing hormone receptor (TRHR) signaling pathway (AID 1346891; calls by dose curve;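 note: HEK293 cells expressing TRHR with calcium dye readout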); conditions: TRHR-HEK293 calcium fluorescence, agonist mode; series mostly up to 57.6 µM
In short: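 Overnight-plated (18 h, 37 °C, 5% CO2) TRHR-Hek293 cells; 2 h calcium dye at 37 °C; compound in DMSO; 3-min kinetic fluorescence read.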

[6] = Caspase-3/7 induction in HepG2 cells by small molecules, qHTS assay (AID 1346978); conditions: HepG2 caspase-3/7 activation, Caspase-Glo luminescence, 17 h; series mostly up to 92.4 µM; note: nearly all actives have a fitted effect of over 15% in size
In short: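 Wild-type HepG2 cells (2,000/well) were settled 5 h at 37 C, 5% CO2, then exposed to compounds in DMSO for 17 h. Caspase-3/7 activity was read by luminescence 30 min after adding Caspase-Glo 3/7 reagent at room temperature.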

[7] = Caspase-3/7 induction in CHO-K1 cells by small molecules, qHTS cell viability counter screen (AID 1346979); conditions: CellTiter-Fluor fluorescence, 17 h; series mostly up to 92.4 µM; note: nearly all actives have a fitted effect of over 35% in size
In short: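 Multiplexed with Caspase-Glo 3/7 in CHO-K1 cells, this counter screen added CellTiter-Fluor after 16hr of compound exposure and recorded fluorescence 1hr later.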

[8] = Caspase-3/7 induction in CHO-K1 cells by small molecules, qHTS assay (AID 1346980); conditions: CHO-K1 caspase-3/7 induction, Caspase-Glo luminescence, 17 h; series mostly up to 92.4 µM; note: nearly all actives have a fitted effect of over 15% in size
In short: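 Wild-type cells were seeded at 1,500 per well and settled 5 hr at 37 C, 5% CO2, then exposed to DMSO-dissolved compounds for 17 hr. Caspase-Glo 3/7 reagent was added, and luminescence was read after 30min at room temperature.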

[9] = Caspase-3/7 induction in HepG2 cells by small molecules, qHTS cell viability counter screen (AID 1346981); conditions: CellTiter-Fluor fluorescence, 17 h; series mostly up to 92.4 µM; note: nearly all actives have a fitted effect of over 30% in size
In short: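 Treatment of HepG2 cells with DMSO-delivered compounds ran 16 hr at 37 C following a 5-hr pre-incubation of 2,000 cells/well. CellTiter-Fluor fluorescence, read after 1 hr, served as the viability measure in a qHTS format.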

[10] = Human pregnane X receptor (PXR) small molecule agonists, qHTS cell viability counter screen (AID 1346977); conditions: PXR-Luc HepG2 viability, CellTiter-Fluor, 24 h; series mostly up to 92.4 µM; note: nearly all actives have a fitted effect of over 50% in size
In short: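 After a 5hr pre-incubation, PXR-Luc HepG2 cells received compounds plus positive control in DMSO and were kept 24hr at 37C. Cell viability was quantified by fluorescence from CellTiter-Fluor added for the final hour.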
% is set by controls: 0 for no effect and ±100 for the full control effect.

Chain of Thyrotropin-releasing hormone receptor (Homo sapiens) (P34981 whole entry, looked up): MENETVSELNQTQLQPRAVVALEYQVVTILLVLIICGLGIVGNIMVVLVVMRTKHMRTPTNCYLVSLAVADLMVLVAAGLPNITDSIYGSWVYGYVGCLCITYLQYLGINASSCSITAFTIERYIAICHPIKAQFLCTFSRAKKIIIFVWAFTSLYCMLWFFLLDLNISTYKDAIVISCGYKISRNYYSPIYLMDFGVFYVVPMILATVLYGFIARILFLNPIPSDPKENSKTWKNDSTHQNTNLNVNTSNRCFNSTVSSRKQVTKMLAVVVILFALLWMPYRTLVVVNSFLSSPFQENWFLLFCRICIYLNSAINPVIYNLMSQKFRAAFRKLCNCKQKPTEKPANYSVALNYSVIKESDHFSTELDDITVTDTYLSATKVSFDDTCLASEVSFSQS

CC(=O)O[C@@H]1CC2CCC1(C)C2(C)C (stereo partly drawn)
inactive: outcome [1] | outcome [2] | outcome [3] | outcome [4] | outcome [5] | outcome [6] | Potency [7] | outcome [8] | outcome [9]

CC1=NN(c2ccc(S(=O)(=O)O)cc2)C(=O)C1
inactive: outcome [1] | outcome [2] | outcome [3] | outcome [4] | outcome [5] | outcome [6] | Potency [7] | outcome [8] | outcome [9]

c1ccc2cnccc2c1
inactive: outcome [1] | outcome [2] | outcome [3] | outcome [10] | outcome [6] | Potency [7] | outcome [8] | outcome [9]

O=C(CCCCC(=O)Nc1c(I)cc(I)c(C(=O)O)c1I)Nc1c(I)cc(I)c(C(=O)O)c1I
inactive: outcome [1] | outcome [2] | outcome [3] | outcome [4] | outcome [5] | outcome [6] | outcome [8] | outcome [9]

C[C@]12CCC(=O)C=C1CC[C@H]1[C@@H]3CC[C@](O)(C(=O)CO)[C@@]3(C)C[C@H](O)[C@@]12F
inactive: outcome [1] | outcome [3] | outcome [4] | outcome [5] | outcome [10] | outcome [6] | Potency [7] | outcome [8] | outcome [9]

CC(=O)CCC1=C(C)CCCC1(C)C
inactive: outcome [1] | outcome [3] | outcome [4] | outcome [5] | outcome [10] | outcome [6] | Potency [7] | outcome [8]

COC(=O)CCCCC(=O)O
inactive: outcome [1] | outcome [2] | outcome [3] | outcome [10] | outcome [6] | outcome [8] | outcome [9]

CCCC(=O)OC/C=C(\C)CCC=C(C)C
inactive: outcome [1] | outcome [2] | outcome [3] | outcome [6] | Potency [7] | outcome [8] | outcome [9]

OCC1CCC(CO)CC1 (stereo not drawn)
inactive: outcome [1] | outcome [2] | outcome [3] | outcome [10] | outcome [6] | Potency [7] | outcome [8] | outcome [9]

CCCCCc1cccc(=O)o1
inactive: outcome [1] | outcome [2] | outcome [3] | outcome [10] | outcome [6] | Potency [7] | outcome [8] | outcome [9]

CC1=C(C(=O)O)N2C(=O)[C@@H](NC(=O)[C@H](N)C3=CCC=CC3)[C@H]2SC1
inactive: outcome [1] | outcome [2] | outcome [3] | outcome [10] | outcome [6] | Potency [7] | outcome [8] | outcome [9]

COc1ccc(CCO)cc1
inactive: outcome [1] | outcome [2] | outcome [3] | outcome [10] | outcome [6] | outcome [8] | outcome [9]

Cc1ccnc(N)c1
inactive: outcome [1] | outcome [2] | outcome [3] | outcome [10] | outcome [6] | outcome [8]

CN(C)CCN(C)CCO
inactive: outcome [1] | outcome [2] | outcome [3] | outcome [6] | Potency [7] | outcome [8] | outcome [9]

Cc1cc(C)c(C(=O)O)c(C)c1
inactive: outcome [1] | outcome [3] | outcome [4] | outcome [5] | outcome [10] | outcome [6] | Potency [7] | outcome [8] | outcome [9]

CCCC(CC)c1ccccc1 (stereo not drawn)
inactive: outcome [1] | outcome [2] | outcome [3] | outcome [10] | outcome [6] | outcome [8] | outcome [9]

Cc1ccc(N)cc1S(=O)(=O)O
inactive: outcome [1] | outcome [2] | outcome [3] | outcome [10] | outcome [6] | Potency [7] | outcome [8] | outcome [9]

c1ccc2c(CC3=NCCN3)cccc2c1
inactive: outcome [1] | outcome [2] | outcome [3] | outcome [10] | outcome [6] | outcome [8] | outcome [9]

CCCC(=O)Nc1ccc(OCC(O)CNC(C)C)c(C(C)=O)c1 (stereo not drawn)
inactive: outcome [1] | outcome [2] | outcome [3] | outcome [6] | Potency [7] | outcome [8] | outcome [9]

CC(C)Cn1cnc2c1c(=O)n(C)c(=O)n2C
inactive: outcome [1] | outcome [3] | outcome [4] | outcome [5] | outcome [10] | outcome [6] | Potency [7] | outcome [8] | outcome [9]

C/C=C(\C)C(=O)OCCc1ccccc1
inactive: outcome [1] | outcome [3] | outcome [4] | outcome [5] | outcome [10] | outcome [6] | Potency [7] | outcome [8] | outcome [9]

Cc1c(Cl)cccc1Cl
inactive: outcome [1] | outcome [2] | outcome [3] | outcome [10] | outcome [6] | Potency [7] | outcome [8] | outcome [9]

CCN(CC)CCN
inactive: outcome [1] | outcome [2] | outcome [3] | outcome [10] | outcome [6] | outcome [8] | outcome [9]

O=C1OCCO1
inactive: outcome [1] | outcome [2] | outcome [4] | outcome [5] | outcome [10] | outcome [6] | outcome [8] | outcome [9]

[O]=[Mo](=[O])=[O]
inactive: viability change, negative = cytotoxic [1] 0.506% [at 15.8 µM] | activity change, negative = cytotoxicity [2] 7.35% [at 15.8 µM] | activation [3] 0.212% [at 15.8 µM] | activity change, negative = cytotoxicity [10] 1.91% [at 19 µM] | caspase activation [6] 1.23% [at 19 µM] | activity change, negative = cytotoxicity [7] 3.86% [at 19 µM] | caspase-3/7 activation [8] 0.334% [at 19 µM] | activity change, negative = cytotoxicity [9] -3.34% [at 19 µM]

Nc1nc(-c2ccccc2)c(Br)c(=O)[nH]1
inactive: outcome [1] | outcome [2] | outcome [3] | outcome [10] | outcome [6] | outcome [8] | outcome [9]
